# Screening results deposited in PubChem by National Center for Advancing Translational Sciences (NCATS).
# Rows were chosen to be rich in hits. Some 9.9% of all compounds tested hit in one or more screens of this group.
# KB-3-1 cytotox – KB-3-1 parental cell cytotoxicity; KB-3-1 viability, CellTiter-Glo ATP luminescence, 72 h; Potency, µM (top dose mostly 46.1 µM), usual class: cytotoxic; hit rate 1.4% among 400,000; AID 1347075; further: potency means the concentration at half of the fitted maximal effect; on the % scale 0 is the no-effect control and ±100 the full control effect; nearly all actives have a fitted effect of over 60% in size
#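 KB-3-1 cells, DMEM (no phenol red) + 10% FBS; compound by pin transfer, 72 h, 37 °C. Readout: CellTiter-Glo luminescence after 10 min. Data normalized, curve-fitted.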
# SW480 rereplic – induces DNA re-replication in SW480 colon adenocarcinoma cells; SW480 DNA re-replication, Hoechst DNA content imaging, 48 h; Potency, µM (series often up to 46.1 µM), for the others: at the top dose re-replication activation, actives largely listed as activators; hit rate 1.8% among 340,000; AID 624297; further: potency means the concentration at half of the fitted maximal effect; % of control where 0% means no effect; nearly all actives have a fitted effect of over 55% in size
#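 Compounds, transferred as 23 nL by pin tool, were incubated with cells for 48 hr; DNA content per nucleus was then quantified by Hoechst staining and fluorescence plate imaging.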
# IL-1B inflam inh – blocks inflammasome-driven IL-1 beta release | AID 743279 | hit rate 4.7% among 360,000 | activity change, % at 57.5 µM | THP-1 LPS/ATP IL-1B secretion, AlphaLISA, 16 h; active compounds read low; in the data active means activity change below about -50%; inconclusive means mostly about -30% to -49%; further: on the % scale 0 is the no-effect control and ±100 the full control effect
#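 Secreted IL-1B measured by AlphaLISA bead assay after 16 h compound exposure of THP-1 cells; compounds (final up to 57.5 uM) added 1 h before LPS (250 ng/mL) and ATP (1.25 mM) stimulation; lower signal means less secretion.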
# MCF10A rereplic – DNA re-replication induction in MCF 10a cells. MCF 10A DNA re-replication, Hoechst nuclear intensity, 48 h. hit rate 2.9% among 350,000. AID 624296. Potency, µM (series often up to 46.1 µM), for inactives: at the top dose activity, positive = re-replication, actives largely listed as activators; further: potency means the concentration at half of the fitted maximal effect; % of control where 0% means no effect; nearly all actives have a fitted effect of over 50% in size
# KB-V1 MDR tox – kills drug-selected multidrug resistant KB-V1 cells; AID 1347076; Potency, µM (highest dose often 46.1 µM), actives largely listed as cytotoxic; hit rate 3.4% among 400,000; KB-V1 MDR cells viability, CellTiter-Glo, 72 h; further: potency means the concentration at half of the fitted maximal effect; on the % scale 0 is the no-effect control and ±100 the full control effect; nearly all actives have a fitted effect of over 60% in size
#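 Drug-selected KB-V1 cells, grown in DMEM lacking phenol red with 10% FBS, receive compound titrations; after three days at 37 degrees C, surviving cell ATP is quantified by CellTiter-Glo luminescence and responses normalized and curve-fitted.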
# An asterisk follows results filed as active; i = inactive; u = inconclusive; x = no result given. Unless noted, the call rests on the fitted dose curve; in most records, active means well fitted curve in the direction sought with a large enough effect; inconclusive means small, poorly fitted or top-dose-only effect, or another doubt; inactive means no such curve, though single readings can be large; an effect the other way counts as inactive or inconclusive.
SMILES,KB-3-1 cytotox,SW480 rereplic,IL-1B inflam inh,MCF10A rereplic,KB-V1 MDR tox
Cc1ccc(S(=O)(=O)Nc2ccc(NC(=O)Nc3cccc(C(F)(F)F)c3)cc2)cc1,u,u,-97*,u,u
CCN(CC(=O)NCc1cccs1)CC(=O)Nc1ccccc1C,i,-7%,-7,-1%,i
CCC(C)Cn1cnc2c(SCc3ccccc3F)nc(N)nc21 (stereo unspecified),i,u,-56*,18µM*,i
Cn1nccc1NC(=O)COCC(=O)O,i,-53%,18,0%,i
COc1ccc2c(CNCCc3cccs3)c(C(=O)O)n(Cc3ccccc3C)c2c1,i,x,x,x,i
CCOc1ccc(N=c2scc(-c3ccc(OC)cc3)n2CCO)cc1,u,2%,u,u,i
COCCN(CC1CCCN(C2Cc3ccccc3C2)C1)C(=O)c1cccc(C)c1 (stereo unspecified),u,0%,-6,1%,i
Cc1ccc(S(=O)(=O)N(CC(=O)NCc2ccncc2)Cc2ccccc2F)cc1,i,7%,-9,-1%,u
COc1ccc(NC(=O)CCCn2c(=O)c3sccc3n(Cc3ccccc3)c2=O)cc1,i,7%,1,-3%,i
C#CCN(C)Cc1ccccc1,i,u,-18,u,i
O=C(NC1CCCC1)C(c1ccsc1)N(Cc1ccccc1)C(=O)Cc1cccs1 (stereo unspecified),i,8%,-22,20%,4.6µM*
Oc1c(C(Nc2nccs2)c2ccc(C(F)(F)F)cc2)ccc2cccnc12 (stereo unspecified),u,1.3µM*,-103*,u,u
CO/N=C\CC(=O)Nc1ccc(Cl)cc1Cl,u,7.3µM*,1,16µM*,5.8µM*
O=C(NCc1cccs1)C1CCN(c2nccs2)CC1,i,-9%,-10,-6%,i
CC(C)C(N)c1csc(NC(=O)Nc2ccccc2C(C)(C)C)n1 (stereo unspecified),i,x,-60*,x,i
NC(=O)CN1C(=O)C(O)(CC(=O)/C=C\C=C\c2ccccc2)c2ccccc21 (stereo unspecified),i,3%,-86*,26%,i
O=C(Nc1ccc(S(=O)(=O)N(Cc2ccccc2)c2ccccc2)cc1)c1ccc([N+](=O)[O-])cc1,i,x,x,x,u
CCCCC(=O)Nc1cccc(-c2nnc(-c3ccccc3)o2)c1,i,-7%,u,-11%,18µM*
CCOC(=O)Nc1ccc2c(c1)N(C(=O)CCN(C)C)c1ccccc1CC2,u,10%,-69*,u,i
NC(=O)c1ccc(=O)n(Cc2ccc(Cl)cc2Cl)c1,i,-4%,17,-6%,i
CCn1c(=O)c2cc(C(=O)NCCCOC)sc2c2ccccc21,u,u,-50*,98%,u
Cc1cccc(NS(=O)(=O)c2cccc(C(=O)NCCCN3CCOCC3)c2)c1,i,-7%,2,19%,i
COc1ccc2[nH]c3c(NCCC4=CCCCC4)ncnc3c2c1,3.7µM*,u,-105*,21µM*,9.2µM*
CC(C)Cn1cnc2c(SCc3ccccn3)nc(N)nc21,i,-13%,-14,-25%,i
CCN(CC(=O)Nc1c(F)cccc1F)C(=O)CCCN1C(=O)c2cccc3cccc(c23)C1=O,i,x,-51*,x,i
SMILES,KB-3-1 cytotox,SW480 rereplic,IL-1B inflam inh,MCF10A rereplic,KB-V1 MDR tox
FC(F)(F)COc1nc(N2CCOCC2)nc(N(c2ccccc2)c2ccccc2)n1,i,u,-5,u,u
CC1CCCN(c2nc3ccsc3c(=O)s2)C1 (stereo unspecified),u,18%,5,18µM*,16µM*
CCOC(=O)c1c(CN2CCOCC2)n(-c2ccccc2)c2cc(Br)c(OC)cc12,u,u,44,23µM*,18µM*
c1ccc(-c2nc(NCc3cccnc3)c3ccccc3n2)cc1,i,3%,u,28%,i
CCOC(=O)c1sc(N(Cc2ccccc2)C(=O)CCl)nc1C,i,-4%,-101*,u,i
CCn1c(=O)c2cc(C(=O)Nc3cccc(C(F)(F)F)c3)sc2c2ccccc21,i,x,x,x,i
NC(CCc1ccccc1)c1csc(NC(=O)Nc2cccc(C(F)(F)F)c2)n1 (stereo unspecified),u,x,-57*,x,u
COc1ccc(Cl)cc1C(=O)NNC(=O)CSc1nnnn1C,i,1%,12,11%,i
Cc1cccc(NC(=O)CSc2nnc(CNC(=O)c3cccs3)o2)c1C,i,-2%,17,-6%,i
CNC(=O)c1ccc2nc(-c3ccco3)c(-c3ccco3)nc2c1,i,x,x,x,i
CCn1nccc1C(=O)Nc1ccccc1OC,i,-3%,-13,1%,i
Cc1ccc(NC(=S)N2CC(C)OC(C)C2)cc1C (stereo unspecified),i,5%,4,3%,i
COc1ccc(Cl)cc1NC(=S)N1CCN(c2ccccn2)CC1,i,9%,-10,u,i
CCOc1ccc(C(=O)NCC(=O)NCC(c2ccco2)N2CCCCC2)cc1 (stereo unspecified),i,3%,1,0%,u
Oc1cccc(/C=N/N(Cc2ccccc2)c2ccccc2)c1,i,u,-55*,u,u
O=C(c1cccc(C(F)(F)F)c1)N1CCC(O)(CS(=O)(=O)Cc2ccccc2Cl)CC1,i,-3%,16,5%,16µM*
CCN(CC)C(=O)c1cccc(-c2csc(C(O)c3ccc(F)c(OC)c3)n2)c1 (stereo unspecified),i,x,-1,x,u
O=C(NCc1cccnc1)/C(=C/c1ccc(-c2ccc(Cl)cc2)o1)S(=O)(=O)c1ccccc1,i,9.2µM*,-106*,9.2µM*,u
Cc1ccc(C)c(Cn2c3ccccc3c3cnn(CC(=O)NCC(C)c4ccccc4)c(=O)c32)c1 (stereo unspecified),i,x,x,x,i
COc1ccc(-c2nc3cc(C)ccn3c2NCC2CCCO2)cc1OC (stereo unspecified),i,2%,10,-5%,i
Cc1ccc(S(=O)(=O)NCc2ccccn2)cc1C,i,13%,7,-5%,i
O=C(CCCOc1ccccc1)Nc1cccc(S(=O)(=O)N2CCCCCC2)c1,i,-21%,24,u,i
CSCCC(NS(=O)(=O)c1ccc(Cl)cc1)C(=O)OCc1c(Cl)cccc1Cl (stereo unspecified),u,u,36,16µM*,7.3µM*
